SMILES strings stand for the structures. About 83,000 compounds went through this panel and 20% of them were active in at least one assay; those are over-represented in the sample as a whole.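 Method: cells in 96-well plates; compound added at one concentration; 48 h incubation; percent growth measured; values under 10 scored active.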 A number with no mark means an inactive call. Active and inactive are the calls of the source.

Consider 79 compounds from PubChem BioAssay (NCI).

This assay relates to MDA-MB-468 breast. The assay is described as follows: NCI-60 one-dose screen, 48 h (100 = growth as untreated, 0 = no growth, -100 = all killed). Conditions: 10 µM unless noted.

For `N#CCc1csc(Cc2ccccc2)n1`, the growth is 107%. As to `O=C1C(=C(O)c2ccccc2)C(=O)c2ccccc21`, the growth was 120%.

Regarding `NC(=S)Cc1ccccc1`, the growth was 89.8%. The result for `COCCNc1ccc2ncc(C#Cc3cncc(C(=O)Nc4ccc(CN5CCN(C)CC5)c(C(F)(F)F)c4)c3)n2n1` reads -59.9% (active).

In the case of `ClCC(Cl)[C@@H]1CC2C=CC1C2` (some centres undefined), the growth was 96%. Regarding `O=C(/C(=C/c1ccc([N+](=O)[O-])cc1)SCc1ccc(F)cc1)c1ccc(F)cc1`, the growth is 83.7%. `CC(=O)ON1CCCC(P(=O)(OCCSC(=O)C(C)(C)C)OCCSC(=O)C(C)(C)C)C1=O` (centres undefined): the growth was 32%. Turning to `CCOC(=O)c1c2c(n(-c3ccc(C#N)cc3)c1-c1ccccc1)C=CCC2`, the growth is 88.9%. On to `Fc1ccc2[nH]cc(-c3nc(-c4c[nH]c5c(Cl)nccc45)cs3)c2c1`, for which the growth is 9.87% (active). With `CCCc1cc(=O)oc2c3c(c4c(c12)OC(C)(C)CC4)OC(C)[C@H](C)[C@@H]3O` (some centres undefined), the growth is 108%.

As for `C[N+]1(CCCCC[N+]2(C)CCCC2)CCCC1`, the growth is 117%.

For `C#C[C@]1(O)CC[C@H]2[C@@H]3CC=C4c5sc(-c6ccc(C)cc6)nc5CC[C@]4(C)[C@H]3CC[C@@]21C`, the growth is 84.4%. As for `CN(C)CCCC1(c2ccc(F)cc2)OCc2cc(-c3cccc4[nH]ccc34)ccc21` (centres undefined), the growth is -34.5% (active). The result for `C=C(C)[C@@H]1CC[C@]2(COS(C)(=O)=O)CC[C@]3(C)[C@H](CC[C@@H]4[C@@]5(C)CCCNC(C)(C)[C@@H]5CC[C@]43C)[C@@H]12` reads 49.9%. As to `CC/C=C\C/C=C\C[C@H](O)C/C=C1/C(=O)C=C[C@H]1C/C=C\CCC(=O)OC`, the growth is 28.3% [8.25 µM]. With `COc1ccc(-c2cc(=O)[nH]c3c(OC)c4ccccc4c(OC)c23)cc1`, the growth was -0.192% (active). Consider `COc1ccc(C(=O)Nc2cccc(-c3cc(=O)c4c(OC)c(OC)c(OC)cc4o3)c2)cc1`, for which the growth is 75.2%.

Turning to `COc1cc(OC)c2c(c1Cl)O[C@]1(C2=O)C(OCc2ccccc2)=CC(=O)C[C@H]1C`, the growth is -4.52% (active). For the compound `CC(=O)Nc1ccc(C(=O)Nc2cc(-c3ccccc3)ccc2N)cc1`, the growth is 110%. Consider `Cc1ccc(Cc2cnc(NC(=O)c3cc(C)oc3C)s2)cc1`, for which the growth was 31.5%.

On to `COc1cc(OC)cc(-c2ccc(-c3ccc(C(=N)N)cn3)o2)c1`, for which the growth is -69.9% (active).

Take `CC(C)(C)OC(=O)CN1CCc2c(sc3ncnc(N4CCN(c5ccc(F)cc5)CC4)c23)C1`: the growth is 92.3%.

Consider `NC1=NC(c2cccc(Br)c2)c2sc3ccc(Cl)cc3c2N1` (centres undefined), for which the growth was 87.4%. In the case of `COc1ccc(-c2nc3sccn3c2-c2nc3c([nH]2)C(=O)c2ccccc2C3=O)cc1`, the growth was 95%. On to `CCN(CC)CCCNCc1cc(-c2ccccc2)nc2cc(Cl)ccc12`, for which the growth is -25.7% (active). With `COc1cc(C(C)c2ccc3c(ccn3C)c2)cc(OC)c1OC` (centres undefined), the growth is 51.9%.

In the case of `O=C(Nc1nc(-c2ccccc2)cc(-c2ccc(Cl)cc2)n1)c1ccncc1`, the growth is 106%. As to `O=C(NCCc1ccccc1)C1CCC(=O)N1Cc1ccc(Br)cc1` (centres undefined), the growth is 108%. For the compound `COc1ccc2c3c(c(OCCCN(C)C)nc2c1)-c1ccc(Cl)cc1C3=O`, the growth was 43.5%. With `CCOC(=O)c1ccc(NC(=O)c2nc(-c3cc(OC)c(OC)c(OC)c3)n(-c3ccc(Cl)cc3)n2)cc1`, the growth is 107%. Consider `COc1ccc(-c2nc(C#N)c(NCC(c3ccc(Cl)cc3)N3CCCCC3)o2)cc1` (centres undefined), for which the growth is 93.3%.

For the compound `CCOc1ccccc1-n1c(CN2CCN(C(=O)COc3ccc(CNCCCCCCN4C5CCCC4CC(OC(=O)Nc4cc(C)ccc4OC)C5)cc3)CC2)nc2ccccc2c1=O` (centres undefined), the growth was -79.1% (active).

Consider `CC(C)OC(=O)NNC(=O)c1ccncc1`, for which the growth was 118%.

In the case of `O=C(CSc1nc2ccccc2[nH]1)NCc1ccccc1`, the growth is 101%. Under `CN(C)CCC(CCN(C)C)(C(=O)O)c1ccccc1` stands 102%. With `CC(=O)c1c[nH]c2ccc(-c3ccnc(Nc4ccc(NC(=O)c5cccc(F)c5)c(CN5CCOCC5)c4)n3)cc12`, the growth is -32.9% (active). Take `CCOc1ccc(-n2nc(C(=O)Nc3cc(OC)c(OC)c(OC)c3)nc2-c2cc(OC)c(OC)c(OC)c2)cc1`: the growth was 82%. On to `COc1ccc(-n2c(/C=C/c3ccc(O)c(OC)c3)cc(/C=C/c3ccc(O)c(OC)c3)nc2=O)cc1`, for which the growth is 29%. Consider `CC(=O)N(CC(O)CO)c1c(I)c(C(=O)NCCO)c(I)c(C(=O)NCC(O)CO)c1I` (centres undefined), for which the growth was 110%. The result for `CC[C@]12CN3CCc4c([nH]c5ccccc45)[C@@](C(=O)OC)(c4cc5c(cc4OC)N(C)[C@H]4[C@@](O)(C(=O)OC)[C@H](OC(C)=O)[C@]6(CC)C=CCN7CC[C@]54[C@@H]76)CC(C3)[C@H]1O2` (some centres undefined) reads -12.7% (active).

Turning to `CC[C@H]1CCC/C=C/[C@@H]2C[C@H](O)C[C@H]2[C@H](O)/C=C/C(=O)O1`, the growth was -51.5% (active). As to `Cc1ccc(C(=O)Nc2ccc(CN3CCN(C)CC3)c(C(F)(F)F)c2)cc1C#Cc1cnc(N)c2ccccc12`, the growth was -61.7% (active). On to `Cc1cc2cc3ccc(N(C)C)cc3nc2cc1N`, for which the growth is -56.8% (active). For `C[C@@H](Nc1ncnc2ccc(-c3cnc(Cl)c(NS(C)(=O)=O)c3)cc12)c1ccccc1`, the growth was 30.8%.

With `CC(C)c1[nH]nc2c(NCc3ccc(-c4ccccn4)cc3)nc(SCCN)nc12`, the growth was -60.3% (active). For the compound `O=C1CCC2=C3C4CCCCC4C(=O)C4CCCC(OC2C1)C34` (centres undefined), the growth was 33.3%. For the compound `COc1cc(NC(=O)c2cc(O)c(CC=C(C)C)c(O)c2)cc2c1O[C@]1(C)CC[C@@H](O)C(C)(C)[C@H]1C2`, the growth is 30.8%. For the compound `CN1C(=S)N(C)C2C1NN=C1SC(c3ccccc3)=CC(=O)N12` (centres undefined), the growth was 62.9%. Under `CC(C)CSc1nc(Nc2ccccc2)c(C#N)c(-c2ccc(F)cc2)n1` stands 16.4%. In the case of `Cc1ccc(CNc2ccc(Cl)cc2NCc2ccc(C)c(O)c2)cc1O`, the growth is 32.5%. The result for `Cc1cc(Cl)nc(N(CCCNc2ccnc3cc(Cl)ccc23)Cc2ccccn2)n1` reads 0.122% (active); that for `COc1ccc2c(c1)C/C(=C\c1cc(-c3cc(OC)c(OC)c(OC)c3)n[nH]1)C2=O`, 68.8%; that for `COc1ccc(N=Nc2ccc(O)c(=O)cc2)cc1`, -31.9% (active).

As for `COC(=O)C1=Nc2ccc(F)cc2/C1=C/c1sc(=S)[nH]c1O`, the growth is 13.4%.

On to `COc1cccc(/C=C/c2c(C(=O)O)cccc2[N+](=O)[O-])c1OC`, for which the growth was 108%. On to `CCOC(=O)C(=Cc1ccc(-c2ccccc2)cc1)C(=O)OCC`, for which the growth was 53%. `CCc1[nH]nc(-c2ccc(OC)cc2)c1-c1ccccc1OCCN(CC)CC`: the growth is 87.8%. With `COc1cc(NCCCN=C(N)NC(N)=NC(C)C)c2ncccc2c1`, the growth was -34.2% (active).

Regarding `NC(=O)C1CCCN(Cc2c[nH]c3ccccc23)C1` (centres undefined), the growth was 97.7%. Turning to `CN1CCN(CC#CCOC(=O)CNC(=O)[C@]23CCC(C)(C)C[C@H]2C2=CC[C@@H]4[C@@]5(C)CC[C@H](O)C(C)(C)[C@@H]5CC[C@@]4(C)[C@]2(C)CC3)CC1`, the growth is 97.5%. Turning to `COc1ccc(Oc2ccc(/C=N/NC(=O)CSc3nc4ccccc4c(=O)n3-c3ccc(Cl)cc3)cc2)cc1`, the growth was 66.8%. Turning to `COc1cccc(-c2nc(SCC(=O)Nc3ccc(C(=O)/C=C/c4ccc(OC)c(OC)c4)cc3)[nH]c(=O)c2C#N)c1`, the growth is 65.7%. With `CCCCn1sc(=O)n(Cc2ccc(CNC(=O)OCc3ccc4c(Br)cc(Br)c(O)c4n3)cc2)c1=O`, the growth is 27.3%. For `Cc1c(C(=O)NCCCc2ccccc2)sc2ncc(-c3ccc(Br)cc3)n12`, the growth was 108%.

Consider `Cc1nn(-c2nc3ccccc3[nH]2)c2c1C(c1ccc3c(c1)OCO3)CC(=O)N2` (centres undefined), for which the growth is 47.7%.

As to `NS(=O)(=O)c1ccc(Nc2nc(N/N=C/c3ccc([N+](=O)[O-])cc3)nc(Nc3ccccc3)n2)cc1`, the growth is 1.11% (active). Consider `CC1=C(C(=O)Nc2ccccc2)C(c2ccc3c(c2)OCCO3)NC(=O)N1` (centres undefined), for which the growth is 106%. Take `Cc1sc2c(c1C)c(=O)nc1c(-c3nc(-c4ccc(F)cc4)no3)n[nH]n12`: the growth is 110%. With `O=C(O)c1ccc(-n2cc(CNc3ccc(C(F)(F)F)cc3)c(-c3ccccc3)n2)cc1`, the growth is 102%. The result for `CCOC(=O)c1cc(C(=O)c2ccc(OC)c(OC)c2)n2ccc(/C=C/c3cc[n+](CC(=O)c4ccc(OC)c(OC)c4)cc3)cc12` reads 71.9%.

In the case of `COc1ccc(C(=O)Cn2c(C(=O)c3ccccc3)nc3ccccc32)cc1`, the growth was 2.35% (active).

Regarding `COc1c(-c2c3sc(=O)[nH]c3nc3c2c(=O)[nH]n3C(C)C)cc2c(c1OC)OCO2`, the growth is 102%. As for `Cn1c(=O)[nH]c(=O)c2nc(CCC(=O)NCCC(=O)O)c(=O)[nH]c21`, the growth is 102%.

Consider `CS(=O)(=O)c1ccc2c(c1)c1c(n2Cc2ccc(Cl)cc2)CCCC1`, for which the growth was 50.4%. For the compound `NC(=O)c1cccc(C#CCNC[C@H]2C[C@@H](n3ccc4c(Cl)ncnc43)[C@H](O)[C@@H]2O)c1`, the growth is 95.9%. With `CC(=O)c1c(C)nc(SCC(=O)Nc2cccc(O)c2)n1-c1ccc(Cl)cc1`, the growth was 79.7%. The result for `CCCCCCCCOC(=O)CC[C@@H](C)[C@H]1CC[C@H]2[C@@H]3[C@H](OC(=O)CCN)C[C@@H]4C[C@H](OC(=O)CCN)CC[C@]4(C)[C@H]3C[C@H](OC(=O)CCN)[C@]12C` reads 3.95% (active). `Cc1ccc(C(=O)C(Br)C(Br)c2ccccc2)cc1` (centres undefined): the growth was 42.8%.

With `CCOC(=O)CNC1=C(Cl)C(=O)N(Cc2ccc(Cl)cc2)C1=O`, the growth is 105%.
